Laboratory results from PubChem BioAssay (NCATS).
Inconclusive results are not listed. Calls of active or inactive are those of the source. The call rests on the fitted dose curve; in most records, active means well fitted inhibition curve with a large enough effect; inconclusive means small, poorly fitted or top-dose-only effect; inactive means flat fitted curve, though single readings scatter.

Assays:
[1] = system: CRL-7250; assay: Cytotoxic Profiling of Annotated Libraries Using Quantitative High-Throughput Screening (AID 1296008); conditions: Five cell lines viability, CellTiter-Glo ATP luminescence, 48-72 h; max response: hits give low values; on max response: on the % scale 0 is the no-effect control and ±100 the full control effect
Procedure, shortened: (§1)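 Cells exposed to compounds for 48 or 72 hr at 37 degrees Celsius. Viability read as ATP-coupled luminescence with CellTiter-Glo after 10 min at room temperature.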

[2] = system: HEK293; assay: as above; conditions: Five cell lines viability, CellTiter-Glo ATP luminescence, 48-72 h; max response: hits give low values
Procedure, shortened: as §1

[3] = system: HaCat; assay: as above; conditions: Five cell lines viability, CellTiter-Glo ATP luminescence, 48-72 h; max response: hits give low values
Procedure, shortened: as §1

[4] = system: KB-3-1; assay: as above; conditions: Five cell lines viability, CellTiter-Glo ATP luminescence, 48-72 h; max response: hits give low values
Procedure, shortened: as §1

[5] = system: NIH3T3; assay: as above; conditions: Five cell lines viability, CellTiter-Glo ATP luminescence, 48-72 h; max response: hits give low values
Procedure, shortened: as §1

[6] = system: HEK293T; assay: qHTS assay to identify novel small-molecules to repurpose for Merkel cell carcinoma treatment (AID 1296009); conditions: MCC and control cell lines, CellTiter-Glo viability, 72 h; at 44.8 µM (top of the series) unless noted
Procedure, shortened: (§2)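 Cells were incubated with compound for 72 hr at 37 degree celsius before CellTiter-Glo addition. Luminescence was normalized with no-cell wells as full cytotoxicity and DMSO as baseline.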

[7] = system: MCC-13; assay: as above; conditions: MCC and control cell lines, CellTiter-Glo viability, 72 h; series mostly up to 46 µM
Procedure, shortened: as §2

[8] = system: TAB165; assay: qHTS profiling for inhibitors of Plasmodium falciparum proliferation (AID 504749);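 further: 0% = DMSO vehicle and full inhibition = artemisinin control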; conditions: P. falciparum in erythrocytes, SYBR Green DNA, 72 h; series mostly up to 28.7 µM
Procedure, shortened: (§3)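 Readout was DNA-dye fluorescence from lysed cultures, ex 485/em 535 nm. Parasitized red cells had grown 72 h with compound; data scaled between 0.29 uM artemisinin and DMSO wells and corrected using vehicle-only plates.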

[9] = system: W2; assay: as above; conditions: P. falciparum in erythrocytes, SYBR Green DNA, 72 h; series mostly up to 28.7 µM
Procedure, shortened: as §3

[10] = system: HACAT; assay: qHTS assay to identify novel small-molecules to repurpose for Merkel cell carcinoma treatment (AID 1296009); conditions: MCC and control cell lines, CellTiter-Glo viability, 72 h; at 44.8 µM (top of the series) unless noted
Procedure, shortened: as §2
Further: nearly all actives have a fitted effect of over 60% in size.

CCCN(CCC)C(=O)C(CCC(=O)O)NC(=O)c1ccccc1 (centres undefined)
inactive: max response [1] -4.87% | outcome [2] | max response [3] 4.34% | max response [4] 20.1% | max response [5] -2.14% | outcome [6] | Potency [7]

CC(C)NNC(=O)c1ccncc1
inactive: Potency [8] | Potency [9] | max response [1] -3.48% | max response [2] -10.4% | outcome [3] | max response [4] -1.28% | outcome [5] | outcome [10] | Potency [7]

CN(C)CCOC(=O)COc1ccc(Cl)cc1
inactive: Potency [8] | Potency [9] | max response [1] -13.3% | max response [2] 2.83% | outcome [3] | max response [4] -1.09% | max response [5] 0.547% | outcome [10] | Potency [7]

CCCN(CCC)CCc1cccc2c1CC(=O)N2
inactive: Potency [8] | Potency [9] | max response [1] 1.13% | outcome [2] | max response [3] -2.54% | max response [4] -0.569% | max response [5] -15.5% | outcome [6] | Potency [7]

CN(C)C(=O)Oc1cccc([N+](C)(C)C)c1
inactive: Potency [8] | Potency [9] | outcome [1] | outcome [2] | outcome [3] | max response [4] 3.68% | max response [5] 1.77% | outcome [10] | outcome [6] | Potency [7]

CCCOc1ccccc1-c1nc2n[nH]nc2c(=O)[nH]1
inactive: Potency [8] | max response [1] -0.525% | max response [2] 2.92% | outcome [3] | max response [4] -27% | max response [5] -1.31% | outcome [10] | Potency [7]

CC(C(=O)O)c1ccc(CC2CCCC2=O)cc1 (centres undefined)
inactive: Potency [8] | Potency [9] | max response [1] 2.29% | outcome [2] | max response [3] -3.69% | max response [4] -8.05% | max response [5] -16.1% | outcome [6] | Potency [7]

CCN(Cc1ccncc1)C(=O)C(CO)c1ccccc1 (centres undefined)
inactive: Potency [8] | Potency [9] | max response [1] -20.8% | max response [2] -10.1% | outcome [3] | max response [4] 6.96% | max response [5] -10.9% | outcome [10] | Potency [7]

C[C@H](CS)C(=O)N1CCC[C@H]1C(=O)O
inactive: Potency [8] | Potency [9] | max response [1] 1.04% | max response [2] -1.78% | max response [3] 2.06% | max response [4] 0.626% | max response [5] -6.68% | Potency [7]

C[C@]12C=CC(=O)C=C1CC[C@H]1[C@@H]3C[C@@H](O)[C@](O)(C(=O)CO)[C@@]3(C)C[C@H](O)[C@@]12F
inactive: max response [1] 3.67% | outcome [2] | max response [3] -5.14% | max response [4] 41.4% | outcome [5] | outcome [6] | Potency [7]

Nc1c2c(nc3ccccc13)CCCC2O (centres undefined)
inactive: Potency [8] | Potency [9] | max response [1] -0.206% | outcome [2] | outcome [3] | max response [4] -6.2% | max response [5] 4.53% | outcome [10] | outcome [6] | Potency [7]

Cc1scc2c1N(C(=O)CN1CCN(C)CC1)c1ccccc1NC2=O
inactive: Potency [9] | max response [1] -1.88% | max response [2] -0.369% | outcome [3] | max response [4] 6.97% | max response [5] -7.24% | outcome [10] | Potency [7]

CCOC(=O)c1cnc2c(cnn2CC)c1NN=C(C)C
inactive: Potency [8] | max response [1] 1.67% | max response [2] 2.79% | max response [3] -11.8% | max response [4] 7.56% | max response [5] -3.28% | Potency [7]

O=C(CCNNC(=O)c1ccncc1)NCc1ccccc1
inactive: Potency [8] | max response [1] 0.469% | max response [2] -20% | max response [3] -22% | max response [4] 4.64% | max response [5] -21.8% | Potency [7]

CCN1CCC[C@H]1CNC(=O)c1c(O)c(Cl)cc(Cl)c1OC
inactive: Potency [8] | Potency [9] | outcome [1] | outcome [2] | outcome [3] | max response [4] -13.7% | max response [5] 1.49% | outcome [10] | outcome [6] | Potency [7]

CCCCCN(CCCCC)C(=O)C(CCC(=O)O)NC(=O)c1ccc(Cl)c(Cl)c1 (centres undefined)
inactive: Potency [8] | Potency [9] | max response [1] -3.52% | max response [2] -9.3% | outcome [3] | max response [4] -8.56% | max response [5] -0.48% | outcome [10] | Potency [7]

CC(=O)OCC1=C(C(=O)O)N2C(=O)[C@@H](NC(=O)Cc3cccs3)[C@H]2SC1
inactive: Potency [8] | Potency [9] | max response [1] 1.94% | max response [2] -2.75% | outcome [3] | max response [4] 1.19% | outcome [5] | outcome [10] | Potency [7]

Cc1ccc(Cl)c(Nc2ccccc2C(=O)O)c1Cl
inactive: Potency [8] | Potency [9] | max response [1] 2.33% | outcome [2] | max response [3] -3.9% | max response [4] -10.1% | max response [5] 3.05% | outcome [6] | Potency [7]
